Drawing on ChEMBL document CHEMBL3988442, “University of Dundee, Small-Polar-MMV Screening Library” (2021), this text covers Percent Effect for eight compounds.

SMILES strings stand for the structures. For some of these results: Measured potencies and affinities stand elsewhere.

Parameters in all cases: scale not given: direction of the effect not stated beside the values
Assay [1] concerns the target Protein translocase subunit SecA (Escherichia coli (strain K12)) (UniProt P10408). Nature of the assay: Assay to Identify E. coli SecA ATPase Inhibitors. In kind it is functional. The following applies: 30 µM.
For assay [2], the target named is T1, Ubiquitin-activating enzyme e1, putative (Leishmania donovani (strain BPK282A1)) (UniProt E9BSI1).
T1 sequence (whole entry): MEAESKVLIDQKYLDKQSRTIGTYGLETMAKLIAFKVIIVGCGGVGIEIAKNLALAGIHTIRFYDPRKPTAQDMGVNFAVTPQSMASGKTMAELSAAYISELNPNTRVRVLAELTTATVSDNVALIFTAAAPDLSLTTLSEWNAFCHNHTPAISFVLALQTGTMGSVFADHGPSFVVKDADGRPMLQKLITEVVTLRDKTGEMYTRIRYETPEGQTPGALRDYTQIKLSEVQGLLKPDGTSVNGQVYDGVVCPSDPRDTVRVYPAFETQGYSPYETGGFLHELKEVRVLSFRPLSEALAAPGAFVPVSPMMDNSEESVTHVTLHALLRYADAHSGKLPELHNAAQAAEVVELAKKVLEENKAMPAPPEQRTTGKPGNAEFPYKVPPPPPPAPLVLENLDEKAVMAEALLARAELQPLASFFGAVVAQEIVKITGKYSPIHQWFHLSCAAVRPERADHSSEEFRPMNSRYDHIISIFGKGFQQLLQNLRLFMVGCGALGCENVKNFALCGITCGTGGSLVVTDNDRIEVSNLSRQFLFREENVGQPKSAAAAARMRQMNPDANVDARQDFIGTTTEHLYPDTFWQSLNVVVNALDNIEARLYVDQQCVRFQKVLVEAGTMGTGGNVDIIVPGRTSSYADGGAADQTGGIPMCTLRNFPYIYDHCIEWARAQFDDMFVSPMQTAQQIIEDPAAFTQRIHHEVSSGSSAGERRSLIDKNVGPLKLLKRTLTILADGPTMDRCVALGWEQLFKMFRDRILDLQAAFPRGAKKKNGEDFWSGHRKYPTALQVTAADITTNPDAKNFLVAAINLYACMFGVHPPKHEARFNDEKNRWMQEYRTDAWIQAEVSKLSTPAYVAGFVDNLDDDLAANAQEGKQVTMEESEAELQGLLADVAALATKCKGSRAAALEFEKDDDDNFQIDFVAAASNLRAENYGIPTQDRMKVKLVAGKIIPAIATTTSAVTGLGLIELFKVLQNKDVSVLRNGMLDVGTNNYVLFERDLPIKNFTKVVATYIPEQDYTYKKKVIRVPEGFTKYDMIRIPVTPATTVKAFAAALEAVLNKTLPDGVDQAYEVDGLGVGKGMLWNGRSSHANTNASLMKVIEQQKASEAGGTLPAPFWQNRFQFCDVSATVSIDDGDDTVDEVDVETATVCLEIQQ
The assay can be described thus: Leishmania donovani Ubiquitin Activating Enzyme (LdE1). In kind it is functional. The following applies: 30 µM.

In assay [3] the target is AMP-activated protein kinase, AMPK (Homo sapiens) (UniProt P54646+O43741+P54619+Q9UGJ0+Q9Y478+Q13131+Q9UGI9). The assay can be described thus: AMP-dependent Kinase enzyme assay. An in vitro enzyme assay that detects ADP turnover that is directly proportional to AMPK activity. This uses naive AMPK that is activated during the assay with MK-8722. In kind it is functional. The following applies: 30 µM.

Assay [4] addresses Sialic acid-binding Ig-like lectin 9 (Homo sapiens) (UniProt Q9Y336). Nature of the assay: Hs-Siglec9 ALPHAscreen SOP 20170721. As to conditions: 10 µM. For orientation: In Alpha technology, singlet oxygen from a donor bead excites a nearby acceptor bead.
The test system of another assay is Trypanosoma cruzi. The assay can be described thus: Trypanosoma cruzi phosphomannomutase and mannose-1-phosphate guanylyltransferase assay. In kind it is functional. As to conditions: 10 µM.
Assay [5] concerns the target T2, Arginase-2, mitochondrial (Homo sapiens) (UniProt P78540).
T2 sequence (whole entry): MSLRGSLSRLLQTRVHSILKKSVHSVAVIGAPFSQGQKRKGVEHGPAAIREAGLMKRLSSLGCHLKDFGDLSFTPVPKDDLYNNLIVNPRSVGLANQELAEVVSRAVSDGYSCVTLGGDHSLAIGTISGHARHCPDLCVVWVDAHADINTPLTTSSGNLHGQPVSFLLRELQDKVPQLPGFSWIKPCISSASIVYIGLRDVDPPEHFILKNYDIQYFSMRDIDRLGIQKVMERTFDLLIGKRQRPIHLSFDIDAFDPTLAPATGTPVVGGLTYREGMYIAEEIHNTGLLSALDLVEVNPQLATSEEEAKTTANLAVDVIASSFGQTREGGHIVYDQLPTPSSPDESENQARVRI
Nature of the assay: in vitro enzyme assay to detect the production of urea directly proportional to the activity of Arginase II. Note: in the data most compounds retested in dose-response had high values. In kind it is functional. As to conditions: 33.3 µM.

The target in assay [6] is T3, Proteasome subunit beta (Trypanosoma cruzi) (UniProt O96673).
T3 sequence (whole entry): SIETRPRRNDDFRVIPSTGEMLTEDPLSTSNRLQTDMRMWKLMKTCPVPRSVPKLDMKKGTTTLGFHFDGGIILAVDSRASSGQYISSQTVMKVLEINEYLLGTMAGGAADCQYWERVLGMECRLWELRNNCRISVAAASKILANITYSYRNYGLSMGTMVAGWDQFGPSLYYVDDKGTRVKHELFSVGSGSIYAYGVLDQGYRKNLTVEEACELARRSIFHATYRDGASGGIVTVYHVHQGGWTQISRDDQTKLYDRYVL
Nature of the assay: Trypanosoma cruzi proteasome chymotrypsin-like activity (TcProtChymo) assay. Note: in the data most compounds retested in dose-response had high values. In kind it is functional. The following applies: 9.37 µM.

For a further assay, the species on record is Homo sapiens. Nature of the assay: To identify inhibition of the IFN signalling (Jak-Stat) pathway via expression of an eGFP reporter gene under the control of an IFN-stimulated response element (ISRE) containing MxA promoter. In kind it is functional. As to conditions: 30 µM. For orientation: Reporter assays use an easily measured gene product as a stand-in for the process of interest.

Assay [7] deals with T4, Tyrosyl-tRNA synthetase, putative (Trypanosoma cruzi (strain CL Brener)) (UniProt Q4DSP6).
T4 sequence (whole entry): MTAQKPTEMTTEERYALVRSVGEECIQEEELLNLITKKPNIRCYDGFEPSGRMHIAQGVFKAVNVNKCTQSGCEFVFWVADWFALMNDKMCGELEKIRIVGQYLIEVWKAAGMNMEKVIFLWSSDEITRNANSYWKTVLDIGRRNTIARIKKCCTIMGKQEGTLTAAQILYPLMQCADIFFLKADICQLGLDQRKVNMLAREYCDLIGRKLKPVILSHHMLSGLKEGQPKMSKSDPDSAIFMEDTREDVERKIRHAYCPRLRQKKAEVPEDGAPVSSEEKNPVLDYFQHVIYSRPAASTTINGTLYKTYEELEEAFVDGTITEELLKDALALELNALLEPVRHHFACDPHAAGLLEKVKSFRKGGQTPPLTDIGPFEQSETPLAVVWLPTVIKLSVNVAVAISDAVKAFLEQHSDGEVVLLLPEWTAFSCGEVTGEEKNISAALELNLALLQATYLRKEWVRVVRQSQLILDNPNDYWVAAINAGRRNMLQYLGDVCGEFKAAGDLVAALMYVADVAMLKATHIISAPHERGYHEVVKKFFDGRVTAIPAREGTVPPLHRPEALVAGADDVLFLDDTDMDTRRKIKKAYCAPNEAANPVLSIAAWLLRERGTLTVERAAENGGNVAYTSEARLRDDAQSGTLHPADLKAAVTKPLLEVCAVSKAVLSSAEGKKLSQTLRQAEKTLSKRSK
The assay can be described thus: Trypanosoma cruzi tyrosyl tRNA synthetase (TcYRS) _High Tyrosine SOP. Note: in the data most compounds retested in dose-response had high values. In kind it is functional. As to conditions: 30 µM.

Assay [8] addresses T4, Tyrosyl-tRNA synthetase, putative (Trypanosoma cruzi (strain CL Brener)). The assay can be described thus: Trypanosoma cruzi tyrosyl tRNA synthetase (TcYRS) SOP. In kind it is functional. As to conditions: 30 µM.
For assay [9], the target named is Chromo domain-containing protein 1 (Saccharomyces cerevisiae (strain ATCC 204508 / S288c) (Baker's yeast)) (UniProt P32657). The assay can be described thus: ScCHD-1 Enzyme Inhibition Assay. Note: in the data most compounds retested in dose-response had high values. In kind it is functional. As to conditions: 30 µM.
Chain of Chromo domain-containing protein 1 (Saccharomyces cerevisiae (strain ATCC 204508 / S288c) (Baker's yeast)) (P32657 whole entry, the tested form may be a part): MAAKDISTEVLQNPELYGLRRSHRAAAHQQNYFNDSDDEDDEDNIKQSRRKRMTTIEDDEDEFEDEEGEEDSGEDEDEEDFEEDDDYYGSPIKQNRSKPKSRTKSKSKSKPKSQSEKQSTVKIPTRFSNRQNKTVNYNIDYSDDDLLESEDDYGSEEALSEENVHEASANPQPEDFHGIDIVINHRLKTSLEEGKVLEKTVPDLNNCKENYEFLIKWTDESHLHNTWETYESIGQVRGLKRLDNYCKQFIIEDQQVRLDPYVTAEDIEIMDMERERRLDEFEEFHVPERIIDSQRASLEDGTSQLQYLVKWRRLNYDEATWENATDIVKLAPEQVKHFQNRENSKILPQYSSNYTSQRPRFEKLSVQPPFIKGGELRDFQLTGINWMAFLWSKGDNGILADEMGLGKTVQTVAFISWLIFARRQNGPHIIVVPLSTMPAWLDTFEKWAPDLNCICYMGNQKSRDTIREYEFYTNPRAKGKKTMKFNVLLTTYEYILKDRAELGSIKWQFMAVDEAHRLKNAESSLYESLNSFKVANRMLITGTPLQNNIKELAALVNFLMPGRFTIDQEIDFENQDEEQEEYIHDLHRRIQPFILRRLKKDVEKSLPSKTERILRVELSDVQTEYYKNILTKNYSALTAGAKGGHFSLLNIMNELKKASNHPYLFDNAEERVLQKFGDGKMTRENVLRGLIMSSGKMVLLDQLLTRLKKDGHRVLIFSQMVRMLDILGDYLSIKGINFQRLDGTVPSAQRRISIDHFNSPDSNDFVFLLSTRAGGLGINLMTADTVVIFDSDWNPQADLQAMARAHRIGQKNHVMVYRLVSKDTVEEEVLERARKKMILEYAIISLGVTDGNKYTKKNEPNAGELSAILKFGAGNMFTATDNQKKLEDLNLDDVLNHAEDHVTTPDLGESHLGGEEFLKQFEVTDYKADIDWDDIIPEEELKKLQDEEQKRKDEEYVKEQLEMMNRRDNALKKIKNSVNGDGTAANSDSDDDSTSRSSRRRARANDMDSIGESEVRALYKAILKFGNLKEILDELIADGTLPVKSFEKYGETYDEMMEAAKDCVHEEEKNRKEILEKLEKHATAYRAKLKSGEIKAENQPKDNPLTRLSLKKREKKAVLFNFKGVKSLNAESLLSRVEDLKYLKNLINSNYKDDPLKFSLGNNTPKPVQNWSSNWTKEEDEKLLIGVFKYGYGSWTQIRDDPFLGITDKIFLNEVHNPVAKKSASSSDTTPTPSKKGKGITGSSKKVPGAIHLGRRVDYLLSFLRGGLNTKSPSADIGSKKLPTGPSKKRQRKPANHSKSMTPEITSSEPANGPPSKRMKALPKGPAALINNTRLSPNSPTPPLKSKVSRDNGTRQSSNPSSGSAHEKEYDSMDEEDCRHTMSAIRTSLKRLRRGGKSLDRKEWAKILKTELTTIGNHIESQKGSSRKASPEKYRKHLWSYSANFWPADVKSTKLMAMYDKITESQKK

Chain of Sialic acid-binding Ig-like lectin 9 (Homo sapiens) (Q9Y336 whole entry): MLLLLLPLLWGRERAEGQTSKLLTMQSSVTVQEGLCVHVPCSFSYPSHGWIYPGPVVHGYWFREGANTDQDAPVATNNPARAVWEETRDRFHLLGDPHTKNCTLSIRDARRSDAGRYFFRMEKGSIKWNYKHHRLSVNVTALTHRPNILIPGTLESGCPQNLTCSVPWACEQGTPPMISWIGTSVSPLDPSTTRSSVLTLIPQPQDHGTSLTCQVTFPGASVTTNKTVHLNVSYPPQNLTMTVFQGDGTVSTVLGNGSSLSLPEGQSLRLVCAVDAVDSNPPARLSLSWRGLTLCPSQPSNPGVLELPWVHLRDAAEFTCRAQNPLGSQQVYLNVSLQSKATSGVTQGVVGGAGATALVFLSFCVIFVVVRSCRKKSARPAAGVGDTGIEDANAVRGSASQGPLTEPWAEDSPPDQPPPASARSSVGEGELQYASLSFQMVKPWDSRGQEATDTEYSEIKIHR
Chain of Protein translocase subunit SecA (Escherichia coli (strain K12)) (P10408 whole entry): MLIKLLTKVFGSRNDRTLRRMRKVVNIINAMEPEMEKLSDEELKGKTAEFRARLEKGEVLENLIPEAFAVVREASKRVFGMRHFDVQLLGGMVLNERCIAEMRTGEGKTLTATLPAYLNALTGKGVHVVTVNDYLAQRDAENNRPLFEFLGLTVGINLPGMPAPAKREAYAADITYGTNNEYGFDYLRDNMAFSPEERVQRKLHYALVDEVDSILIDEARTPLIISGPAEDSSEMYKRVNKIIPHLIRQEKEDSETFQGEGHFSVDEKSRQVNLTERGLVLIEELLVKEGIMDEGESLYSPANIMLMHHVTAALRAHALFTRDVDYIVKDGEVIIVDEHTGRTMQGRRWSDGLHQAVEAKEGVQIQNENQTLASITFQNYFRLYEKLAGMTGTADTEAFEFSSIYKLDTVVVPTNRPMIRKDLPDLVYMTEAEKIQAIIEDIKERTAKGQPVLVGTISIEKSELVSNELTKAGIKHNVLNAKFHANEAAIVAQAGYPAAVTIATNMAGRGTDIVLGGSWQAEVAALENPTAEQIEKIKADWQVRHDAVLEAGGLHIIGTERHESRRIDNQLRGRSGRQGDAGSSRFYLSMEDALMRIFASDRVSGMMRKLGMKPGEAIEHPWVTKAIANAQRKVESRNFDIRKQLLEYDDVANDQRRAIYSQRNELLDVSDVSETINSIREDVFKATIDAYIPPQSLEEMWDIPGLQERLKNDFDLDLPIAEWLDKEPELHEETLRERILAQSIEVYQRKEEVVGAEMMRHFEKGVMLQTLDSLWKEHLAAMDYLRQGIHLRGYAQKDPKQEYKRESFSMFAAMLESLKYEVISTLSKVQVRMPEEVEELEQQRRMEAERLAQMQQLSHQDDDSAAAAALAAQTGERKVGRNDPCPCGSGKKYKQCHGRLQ

As for `O=C(c1cnccn1)N1CCOC2(CCN(Cc3ccsc3)CC2)C1`, the Percent Effect in assay [1] is -1.55%; in assay [2] it was 0%; in assay [3], 2.03%; in [4], 7.22%; with Trypanosoma cruzi, 1.16%; in assay [5] it was -52.1%. The Percent Effect in [6] was 0%; in the assay listed under Homo sapiens, -18.7%; in assay [7] it was 2.08%; in assay [8], 2.5%; in assay [9], -4.34%.
Take `Cc1cnn(CCC(=O)N2CCCN(c3cccnn3)CC2)c1`: the Percent Effect was 1.07% in assay [1]; 3.8% in [2]; 1.28% in assay [3]; 0.558% in assay [4]; 1.74% in the assay on Trypanosoma cruzi; -0.645% in [5]. Besides, the Percent Effect was 13.2% in [6]; 12.8% in the assay filed under Homo sapiens; 2.08% in assay [7]; 5.06% in [8]; -16.1% in assay [9].
As for `CCC1(CC)Cc2ccccc2-c2nc(NCCO)[nH]c(=O)c21`, the Percent Effect in [1] is -5.77%; in assay [2] it was 10.5%; in assay [3] it was 29.9%; in assay [4], 1.17%; in the assay on Trypanosoma cruzi, -2.63%; in [5], 3.55%. In addition, the Percent Effect in assay [6] was 26.4%; in the assay listed under Homo sapiens it was 29.8%; in assay [7], 5.32%; in [8] it was 10.4%; in assay [9], -13.3%.
On to `CC(C)(C)c1ncc2c(n1)CN(C(=O)c1ccncc1)C2`, for which the Percent Effect in assay [1] is -2.88%; in [2], 5.48%; in [3], -0.32%; in assay [4], 6.45%; with Trypanosoma cruzi it was -3.57%; in assay [5] it was -3.19%. The Percent Effect in [6] is 17.7%; in the assay filed under Homo sapiens it was -6.92%; in assay [7], 9.38%; in assay [8], 16.1%; in assay [9] it was -0.422%.
As for `COc1cc(C)c(CN2CCC3(CC2)C(C(=O)O)CC(=O)N3C)cc1C` (stereo not drawn), the Percent Effect in assay [1] was -0.465%; in assay [2], 16%; in [3], -9.44%; in [4], 6.22%; with Trypanosoma cruzi, 0.682%; in assay [5] it was 6.77%. Further, the Percent Effect in assay [6] was 10.3%; in the assay filed under Homo sapiens it was 22.7%; in assay [7], 3.83%; in assay [8] it was 18.5%; in [9] it was -3.84%.
Consider `O=C(c1ccc(Cl)o1)N1CCCC(c2cc(C(F)(F)F)[nH]n2)C1` (stereo not drawn), for which the Percent Effect in assay [1] was -4.11%; in [2], 7.89%; in assay [3], 8.92%; in assay [4], -5.86%; in the assay with Trypanosoma cruzi it was -4.95%; in [5], -0.719%. Moreover, the Percent Effect in [6] is 2.45%; in the assay listed under Homo sapiens it was 29.4%; in [7], 3.45%; in assay [8] it was 3.7%; in [9], -2.91%.
With `CCOCC(O)CN1CCN(C(=O)c2ccc(OC)cc2F)CC1` (stereo not drawn), the Percent Effect in assay [1] was -4.94%; in assay [2], 18.2%; in assay [3], -0.292%; in assay [4] it was 4.59%; with Trypanosoma cruzi, 1.87%; in assay [5], 2.85%. Besides, the Percent Effect is 0.676% in assay [6]; 13.6% in the assay filed under Homo sapiens; 7.77% in assay [7]; 14.6% in assay [8]; -9.36% in assay [9].
`COc1ccc(CN2CCC3(CC(=O)N(c4cncnc4)C3)C2)cc1` (stereo not drawn): the Percent Effect in assay [1] was -1.48%; in assay [2], 16.2%; in assay [3], 5.08%; in assay [4] it was -9.74%; with Trypanosoma cruzi it was -3.81%; in assay [5], -7.33%. The Percent Effect is 12.9% in [6]; 5.2% in the assay listed under Homo sapiens; 1.08% in assay [7]; 7.69% in assay [8]; -3.32% in assay [9].
